Inconclusive results are not listed. A call without a number means that no potency is given here. Calls of active or inactive are those of the source. Calls come from the whole dose curve; as a rule, active = well fitted inhibition curve with a large enough effect; inconclusive = small, poorly fitted or top-dose-only effect; inactive = flat fitted curve, though single readings scatter.
Each compound was assayed on CP185 (assay: qHTS profiling for inhibitors of Plasmodium falciparum proliferation (AID 504749; note: nearly all actives have a fitted effect of over 60% in size)). Conditions: P. falciparum in erythrocytes, SYBR Green DNA, 72 h; series mostly up to 28.7 µM.
Outline: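 Each compound contacts P. falciparum-infected red blood cells for 72 h at 37 C; lysis buffer (Tris, EDTA, saponin, Triton X, SYBR Green I) is added and fluorescence measured next morning; values normalized to controls.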

Row | Compound | Potency
1 | C[C@](O)(CS(=O)(=O)c1ccc(F)cc1)C(=O)Nc1ccc(C#N)c(C(F)(F)F)c1 | inactive
2 | COP(=S)(OC)SCN1C(=O)c2ccccc2C1=O | inactive
3 | C[C@]12CC[C@@H]3c4ccc(OC(=O)N(CCCl)CCCl)cc4CC[C@H]3[C@@H]1CC[C@@H]2O | inactive
4 | O=P1(N(CCCl)CCCl)NCCCO1 (stereo unspecified) | inactive
5 | Cc1nnc2n1-c1ccc(Cl)cc1C(c1ccccc1)=NC2 | inactive
6 | O=C1Nc2ccc(Cl)cc2C(c2ccccc2)=NC1O (stereo unspecified) | inactive
7 | CCOC(=O)CC(SP(=S)(OC)OC)C(=O)OCC (stereo unspecified) | inactive
8 | CCCCCCCCCC(=O)O[C@H]1CC[C@H]2[C@@H]3CCC4=CC(=O)CC[C@@H]4[C@H]3CC[C@]12C | inactive
9 | Nc1ccccc1C(=O)O | inactive
10 | Oc1ccc(Cl)cc1 | inactive
11 | Cc1ncsc1CCCl | inactive
12 | CN1C(=O)CCS(=O)(=O)C1c1ccc(Cl)cc1 (stereo unspecified) | inactive
13 | NCCc1ccc(O)cc1 | inactive
14 | C[C@]12CCC(=O)C=C1CC[C@@H]1[C@@H]2CC[C@]2(C)C(=O)CC[C@@H]12 | inactive
15 | Clc1ccc2c(c1)C(c1ccccc1)=NCc1nncn1-2 | inactive
16 | O=C1CN=C(c2ccccc2)c2cc([N+](=O)[O-])ccc2N1 | inactive
17 | NC(=O)CS(=O)C(c1ccccc1)c1ccccc1 (stereo unspecified) | inactive
18 | CCC1(c2ccccc2)C(=O)N(COC)C(=O)N(COC)C1=O | inactive
19 | Nc1ccc([As](=O)(O)O)cc1 | inactive
20 | O=c1oc2ccccc2c(O)c1Cc1c(O)c2ccccc2oc1=O | inactive
21 | O=C(O)CCCc1ccc(N(CCCl)CCCl)cc1 | inactive
